# Shown is part of a subset that was picked to be rich in the strongest signals.
# B1: MGL6A (Homo sapiens) (protein)
# chain: MTRTYENFQYLENKVKVQGFKNGPLPLQSLLQRLCSGPCHLLLSLGLGLLLLVIICVVGFQNSKFQRDLVTLRTDFSNFTSNTVAEIQALTSQGSSLEETIASLKAEVEGFKQERQAVHSEMLLRVQQLVQDLKKLTCQVATLNNNGEEASTEGTCCPVNWVEHQDSCYWFSHSGMSWAEAEKYCQLKNAHLVVINSREEQNFVQKYLGSAYTWMGLSDPEGAWKWVDGTDYATGFQNWKPGQPDDWQGHGLGGGEDCAHFTPDGRWNDDVCQRPYHWVCEAGLGQTSQESH
# Key:
# Experiment in all cases: glycan array binding signal (z-score within array); higher = stronger binding
# Details in all cases: glycan notation: IUPAC condensed, linker removed; mutation: H262T
# [1] = molecular target: Fuc(a1-2)Gal(b1-3)GalNAc(a1-3)[Fuc(a1-2)]Gal(b1-4)Glc
# Method in brief: (§1)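 Glycan array data came from 3228 arrays in the Consortium for Functional Glycomics database, and only arrays with an available protein sequence were kept. Glycan names were put into IUPAC-condensed notation, and columns mapping to the same glycan were averaged. The binding signal is a within-array Z-score, averaged across arrays of one protein sequence run at different concentrations or buffers and across linkers. A negative Z-score can be read as non-binding.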
# [2] = molecular target: Fuc(a1-2)Gal(b1-3)GlcNAc(b1-3)[Gal(b1-4)GlcNAc(b1-6)]Gal(b1-4)Glc
# Method in brief: as §1
# [3] = molecular target: Fuc(a1-2)Gal(b1-4)GlcNAc
# Method in brief: as §1
# [4] = molecular target: Fuc(a1-2)Gal(b1-4)GlcNAc(b1-6)GalNAc
# Method in brief: as §1
# [5] = molecular target: Fuc(a1-2)Gal6S(b1-3)GlcNAc6S
# Method in brief: as §1
# [6] = molecular target: Fuc(a1-2)[Gal(a1-3)]Gal
# Method in brief: as §1
# [7] = molecular target: Fuc(a1-2)[Gal(a1-3)]Gal(b1-4)GlcNAc(b1-2)Man(a1-3)[Fuc(a1-2)[Gal(a1-3)]Gal(b1-4)GlcNAc(b1-2)Man(a1-6)]Man(b1-4)GlcNAc(b1-4)GlcNAc
# Method in brief: as §1
# [8] = molecular target: Fuc(a1-2)[Gal(a1-3)]Gal(b1-4)[Fuc(a1-3)]Glc
# Method in brief: as §1
# [9] = molecular target: Fuc(a1-2)[GalNAc(a1-3)]Gal(b1-3)GlcNAc(b1-6)GalNAc
# Method in brief: as §1
# [10] = molecular target: Fuc(a1-2)[GalNAc(a1-3)]Gal(b1-4)GlcNAc(b1-2)Man
# Method in brief: as §1
# [11] = molecular target: Fuc(a1-2)[GalNAc(a1-3)]Gal(b1-4)GlcNAc(b1-6)GalNAc
# Method in brief: as §1
# [12] = molecular target: Fuc(a1-2)[GalNAc(a1-4)]Gal(b1-4)GlcNAc
# Method in brief: as §1
# [13] = molecular target: Fuc(a1-2)[GalNAc(b1-3)]Gal
# Method in brief: as §1
# [14] = molecular target: Fuc(a1-4)GlcNAc
# Method in brief: as §1
# [15] = molecular target: Gal(a1-3)Gal
# Method in brief: as §1
# [16] = molecular target: Gal(a1-3)Gal(b1-3)GlcNAc(b1-6)GalNAc
# Method in brief: as §1
# [17] = molecular target: Gal(a1-3)Gal(b1-4)GlcNAc(b1-2)Man
# Method in brief: as §1
# [18] = molecular target: Gal(a1-3)Gal(b1-4)GlcNAc(b1-6)GalNAc
# Method in brief: as §1
# [19] = molecular target: Gal(a1-4)Gal(b1-4)GlcNAc(b1-2)Man(a1-3)[Gal(a1-4)Gal(b1-4)GlcNAc(b1-2)Man(a1-6)]Man(b1-4)GlcNAc(b1-4)GlcNAc
# Method in brief: as §1
# [20] = molecular target: Gal(b1-3)GlcNAc(b1-6)GalNAc
# Method in brief: as §1
# [21] = molecular target: Gal(b1-3)[Fuc(a1-4)]GlcNAc(b1-2)Man
# Method in brief: as §1
# [22] = molecular target: Gal(b1-4)Glc6S
# Method in brief: as §1
# [23] = molecular target: Gal(b1-4)GlcNAc(a1-6)Gal(b1-4)GlcNAc
# Method in brief: as §1
# [24] = molecular target: Gal(b1-4)GlcNAc(b1-2)[Gal(b1-4)GlcNAc(b1-4)]Man(a1-3)[GlcNAc(b1-4)][Gal(b1-4)GlcNAc(b1-2)[Gal(b1-4)GlcNAc(b1-6)]Man(a1-6)]Man(b1-4)GlcNAc(b1-4)GlcNAc
# Method in brief: as §1
# [25] = molecular target: Gal(b1-4)GlcNAc(b1-3)Gal(b1-4)GlcNAc(b1-3)Gal(b1-4)GlcNAc(b1-2)Man(a1-3)[Gal(b1-4)GlcNAc(b1-3)Gal(b1-4)GlcNAc(b1-3)Gal(b1-4)GlcNAc(b1-2)Man(a1-6)]Man(b1-4)GlcNAc(b1-4)GlcNAc
# Method in brief: as §1
# [26] = molecular target: Gal(b1-4)GlcNAc(b1-3)Gal(b1-4)GlcNAc(b1-3)GalNAc
# Method in brief: as §1
# [27] = molecular target: Gal(b1-4)GlcNAc(b1-6)Gal(b1-4)GlcNAc
# Method in brief: as §1
# [28] = molecular target: Gal(b1-4)GlcNAc(b1-6)GalNAc
# Method in brief: as §1
# [29] = molecular target: Gal(b1-4)GlcNAc(b1-6)[Gal(b1-4)GlcNAc(b1-3)]GalNAc
# Method in brief: as §1
# [30] = molecular target: Gal3S(b1-3)GlcNAc
# Method in brief: as §1
# [31] = molecular target: GalNAc(b1-3)GlcNAc
# Method in brief: as §1
# [32] = molecular target: GlcA3S(b1-3)Gal(b1-4)GlcNAc(b1-3)Gal(b1-4)Glc
# Method in brief: as §1
# [33] = molecular target: GlcNAc(a1-4)Gal(b1-4)GlcNAc
# Method in brief: as §1
# [34] = molecular target: GlcNAc(b1-2)[GlcNAc(b1-6)]Man(a1-6)[GlcNAc(b1-2)Man(a1-3)]Man(b1-4)GlcNAc(b1-4)[Fuc(a1-6)]GlcNAc
# Method in brief: as §1
# [35] = molecular target: GlcNAc(b1-3)Gal
# Method in brief: as §1
# [36] = molecular target: GlcNAc(b1-3)Gal(b1-3)GalNAc
# Method in brief: as §1
# [37] = molecular target: GlcNAc(b1-3)Gal(b1-4)GlcNAc(b1-3)Gal(b1-4)GlcNAc(b1-3)Gal(b1-4)GlcNAc(b1-2)[GlcNAc(b1-3)Gal(b1-4)GlcNAc(b1-3)Gal(b1-4)GlcNAc(b1-3)Gal(b1-4)GlcNAc(b1-6)]Man(a1-6)[GlcNAc(b1-3)Gal(b1-4)GlcNAc(b1-3)Gal(b1-4)GlcNAc(b1-3)Gal(b1-4)GlcNAc(b1-2)Man(a1-3)]Man(b1-4)GlcNAc(b1-4)[Fuc(a1-6)]GlcNAc
# Method in brief: as §1
# [38] = molecular target: GlcNAc(b1-4)GlcNAc(b1-4)GlcNAc(b1-4)GlcNAc(b1-4)GlcNAc(b1-4)GlcNAc
# Method in brief: as §1
# [39] = molecular target: GlcNAc(b1-6)GalNAc
# Method in brief: as §1
# [40] = molecular target: Kdn(a2-3)Gal(b1-3)GalNAc
# Method in brief: as §1
# [41] = molecular target: Kdn(a2-3)Gal(b1-4)GlcNAc
# Method in brief: as §1
# [42] = molecular target: Man(a1-3)[Man(a1-6)]Man(a1-6)[Man(a1-2)Man(a1-3)]Man(b1-4)GlcNAc(b1-4)GlcNAc
# Method in brief: as §1
# [43] = molecular target: Man(b1-4)GlcNAc
# Method in brief: as §1
# [44] = molecular target: Neu5Ac(a2-3)Gal(b1-3)GalNAc
# Method in brief: as §1
# [45] = molecular target: Neu5Ac(a2-3)Gal(b1-3)GalNAc6S
# Method in brief: as §1
# [46] = molecular target: Neu5Ac(a2-3)Gal(b1-3)GlcNAc
# Method in brief: as §1
# [47] = molecular target: Neu5Ac(a2-3)Gal(b1-4)GlcNAc(b1-2)Man(a1-3)[Neu5Ac(a2-3)Gal(b1-4)GlcNAc(b1-2)Man(a1-6)]Man(b1-4)GlcNAc(b1-4)GlcNAc
# Method in brief: as §1
# [48] = molecular target: Neu5Ac(a2-3)Gal(b1-4)GlcNAc(b1-6)GalNAc
# Method in brief: as §1
# [49] = molecular target: Neu5Ac(a2-3)Gal6S(b1-4)GlcNAc
# Method in brief: as §1
# [50] = molecular target: Neu5Ac(a2-3)Gal6S(b1-4)[Fuc(a1-3)]GlcNAc
# Method in brief: as §1
# [51] = molecular target: Neu5Ac(a2-3)GalNAc(b1-4)GlcNAc
# Method in brief: as §1
# [52] = molecular target: Neu5Ac(a2-6)Gal(b1-4)GlcNAc(b1-2)Man(a1-6)[Gal(b1-4)GlcNAc(b1-2)Man(a1-3)]Man(b1-4)GlcNAc(b1-4)GlcNAc
# Method in brief: as §1
# [53] = molecular target: Neu5Ac(a2-6)Gal(b1-4)GlcNAc(b1-3)Gal(b1-3)GlcNAc
# Method in brief: as §1
# [54] = molecular target: Neu5Ac(a2-6)Gal(b1-4)GlcNAc(b1-3)Gal(b1-4)GlcNAc(b1-3)[Neu5Ac(a2-6)Gal(b1-4)GlcNAc(b1-3)Gal(b1-4)GlcNAc(b1-6)]GalNAc
# Method in brief: as §1
# [55] = molecular target: Neu5Ac(a2-6)Gal(b1-4)GlcNAc(b1-3)Gal(b1-4)GlcNAc(b1-6)[Gal(b1-3)]GalNAc
# Method in brief: as §1
# [56] = molecular target: Neu5Ac(a2-6)GalNAc(b1-4)GlcNAc6S
# Method in brief: as §1
# [57] = molecular target: Neu5Ac(a2-6)GlcNAc(b1-4)GlcNAc(b1-4)GlcNAc
# Method in brief: as §1
# [58] = molecular target: Neu5Ac9Ac(a2-3)Gal(b1-3)GlcNAc
# Method in brief: as §1
# [59] = molecular target: Neu5Gc(a2-3)Gal(b1-4)GlcNAc
# Method in brief: as §1
binder,measurement,setting,value
B1,glycan array binding signal (z-score),[1],-0.173
same,glycan array binding signal (z-score),[2],-0.175
same,glycan array binding signal (z-score),[3],-0.174
same,glycan array binding signal (z-score),[4],7.25
same,glycan array binding signal (z-score),[5],-0.154
same,glycan array binding signal (z-score),[6],-0.171
same,glycan array binding signal (z-score),[7],-0.165
same,glycan array binding signal (z-score),[8],-0.177
same,glycan array binding signal (z-score),[9],5.97
same,glycan array binding signal (z-score),[10],-0.176
same,glycan array binding signal (z-score),[11],5.98
same,glycan array binding signal (z-score),[12],4.51
same,glycan array binding signal (z-score),[13],5.17
same,glycan array binding signal (z-score),[14],-0.173
same,glycan array binding signal (z-score),[15],-0.171
same,glycan array binding signal (z-score),[16],7.68
same,glycan array binding signal (z-score),[17],-0.18
same,glycan array binding signal (z-score),[18],7.07
same,glycan array binding signal (z-score),[19],-0.168
same,glycan array binding signal (z-score),[20],6.2
same,glycan array binding signal (z-score),[21],-0.169
same,glycan array binding signal (z-score),[22],-0.172
same,glycan array binding signal (z-score),[23],-0.172
same,glycan array binding signal (z-score),[24],-0.197
same,glycan array binding signal (z-score),[25],-0.169
same,glycan array binding signal (z-score),[26],-0.172
same,glycan array binding signal (z-score),[27],-0.172
same,glycan array binding signal (z-score),[28],3.65
same,glycan array binding signal (z-score),[29],-0.172
same,glycan array binding signal (z-score),[30],-0.208
same,glycan array binding signal (z-score),[31],0.976
same,glycan array binding signal (z-score),[32],-0.178
same,glycan array binding signal (z-score),[33],-0.173
same,glycan array binding signal (z-score),[34],-0.173
same,glycan array binding signal (z-score),[35],-0.178
same,glycan array binding signal (z-score),[36],-0.166
same,glycan array binding signal (z-score),[37],-0.162
same,glycan array binding signal (z-score),[38],-0.175
same,glycan array binding signal (z-score),[39],5.17
same,glycan array binding signal (z-score),[40],-0.176
same,glycan array binding signal (z-score),[41],-0.161
same,glycan array binding signal (z-score),[42],-0.153
same,glycan array binding signal (z-score),[43],-0.172
same,glycan array binding signal (z-score),[44],-0.16
same,glycan array binding signal (z-score),[45],-0.171
same,glycan array binding signal (z-score),[46],-0.176
same,glycan array binding signal (z-score),[47],-0.123
same,glycan array binding signal (z-score),[48],6.48
same,glycan array binding signal (z-score),[49],-0.173
same,glycan array binding signal (z-score),[50],-0.177
same,glycan array binding signal (z-score),[51],-0.169
same,glycan array binding signal (z-score),[52],-0.172
same,glycan array binding signal (z-score),[53],-0.175
same,glycan array binding signal (z-score),[54],-0.172
same,glycan array binding signal (z-score),[55],-0.166
same,glycan array binding signal (z-score),[56],-0.176
same,glycan array binding signal (z-score),[57],-0.175
same,glycan array binding signal (z-score),[58],-0.175
same,glycan array binding signal (z-score),[59],-0.175

# Reference: the supplement of paper PMC8728848
